Compounds without any hit were thinned out: in the full panel of roughly 83,000, 20% have a hit.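 Single-dose data. Exposure time 48 hours. Values below 10 considered active.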 A number with no mark means an inactive call. Active and inactive are the calls of the source.

For this experiment, the system named is MDA-MB-435 melanoma. The experiment in a line: NCI-60 one-dose screen, 48 h (100 = growth as untreated, 0 = no growth, -100 = all killed). The note with it: 10 µM unless noted.
`Nc1cc(C(=O)N/N=C\c2ccc(OC(F)F)c(OC3CCCC3)c2)nn1CC(O)c1ccccc1` (stereo not given): the growth is 103%.
As to `Clc1ccc2[nH]cc(-c3nn4cc(-c5ccncc5)nc4s3)c2c1`, the growth was 51%.
As to `CN1CC[C@@H]2[C@@]3(C)CC[C@H](O)C(C)(C)[C@@H]3CC[C@@]2(C)[C@]2(C)CC[C@@]3(CO)CCC(C)(C)C[C@@H]3C12` (stereo not given in full), the growth was 95.7%.
Consider `Brc1cc(-c2cc(-c3ccc4c(c3)OCCO4)[nH]n2)cs1`, for which the growth is -26.8% (active).
In the case of `NS(=O)(=O)c1ccc(Nc2nc(Nc3ccccc3)nc(N3N=C(c4ccc(Cl)cc4)CC3c3ccc(Cl)cc3)n2)cc1` (stereo not given), the growth is 39.1%.
The figure for `O=C(N/N=C\c1ccc([N+](=O)[O-])cc1)c1ccc2nc(-c3ccc(Br)cc3)[nH]c2c1` is 23.9%; for `O=C(/C=C/c1cccc(C(F)(F)F)c1)Nc1cccc(C(F)(F)F)c1` it is 48.5%; for `Brc1cccc(-c2cc(-c3ccc4c(c3)OC=CO4)[nH]n2)c1` it is -25.2% (active).
For `CCc1cc2c(cc1Cl)nc1c(=O)[nH]c(=O)nc-1n2CCOCC(C)C`, the growth was 3.04% (active).
For `CCCCSC1=C(Cl)CN(c2ccccc2)C1=O`, the growth is 108%.
As for `Brc1ccc(-c2cc(-c3ccc4c(c3)OC=CO4)n[nH]2)s1`, the growth is 15.3%.
On to `O=c1c2cc(-c3ccc(F)cc3F)ccc2n(Nc2ccccc2)c(=O)n1-c1cccc(C(F)(F)F)c1`, for which the growth is 5.62% (active).
The figure for `CN1CCN(CCCCCC(=O)Nc2nc(-c3cccc(NS(=O)(=O)c4cccc5c(N(C)C)cccc45)c3)cs2)CC1` is 52.1%; for `CCCCc1nc2c(N)nc3ccccc3c2n1Cc1cccc(CN)c1` it is 4.8% (active); for `CCCCCCCCCCCC(=O)NC(C)(C)C(=O)N1CCCC1C(=O)NC(C)(C)C(=O)NC(C)(C)C(=O)N1CCCC1C(=O)NC(C)(C)C(=O)NC(C)(C)C(=O)N1CCCC1C(=O)NC(C)C(=O)NCCC(=O)NC(C)C(=O)NC(C)(C)C(=O)NC(C)(C)C(=O)NC(C)(C)C(=O)NCCC(=O)NC(C)(C)C(=O)NC(C)(C)C(=O)NC(C)(C)C(=O)NC(C)C(=O)NCCC(=O)O` (stereo not given) it is -89.9% (active).
Consider `NS(=O)(=O)c1ccc(Nc2nc(N/N=C/c3ccc4c(c3)OCO4)nc(Nc3ccccc3)n2)cc1`, for which the growth was 59.2%.
Consider `O=[N+]([O-])c1ccc(NC(=S)NNC(=S)Nc2ccc(Br)cc2)cc1`, for which the growth was 99%.
Then `Cc1cc(=O)[nH]c(O)c1C#N`, with 105%; and `Cc1ccc(OCc2occc2C(=O)N2CCOCC2)cc1`, with 100%; and `O=C1C(SCc2ccccc2)=C(Cl)CN1c1ccccc1`, with 96.8%.
As to `COc1ccc(C2C(C#N)=C(/N=C/c3ccc(Cl)cc3)Oc3c2sc2c(C)cccc32)cc1` (stereo not given), the growth was -23.5% (active).
With `CN(C)CCNc1ccc2ncc(C#Cc3cncc(C(=O)Nc4ccc(CN5CCN(C)CC5)c(C(F)(F)F)c4)c3)n2n1`, the growth was 40.5%.
Take `CN1CCC[C@]2(C)[C@H]3CC[C@@H]4[C@@H]5[C@H]6OC[C@@]5(CCC6(C)C)CC[C@@]4(C)[C@]3(C)CC[C@H]2C1(C)C`: the growth was 69.8%.
As for `COc1ccccc1/C=C/C(=O)c1nnn(-c2ccc(F)cc2)c1C`, the growth was 23.4%.
`CC(C)[C@H]1c2[nH]c3ccccc3c2C[C@H]2C(=O)N(CCCCCCC(=O)NO)CC(=O)N12`: the growth is 74.9%.
With `COC(=O)CCCNCCCn1ccc2cc(NCc3cccc(-c4ccccc4)c3C)ccc21`, the growth is 70.9%.
For `C=C(C=O)[C@@H]1CC[C@]2(C(=O)O)CC[C@]3(C)C(CC[C@@H]4[C@@](C)(CCC#N)[C@H](C(=C)C=O)CC[C@]43C)[C@@H]12` (stereo not given in full), the growth was -9.89% (active).
In the case of `CC1(C)CC[C@]23CC[C@]4(C)[C@H](CC[C@@H]5[C@@]6(C)CC[C@H](NCO)C(C)(C)[C@@H]6CC[C@]54C)[C@H]2[C@H]1OC3`, the growth is 38.8%.
Then `O=C1/C(=C/C=C/c2ccco2)SC(=S)N1Cc1ccccc1`, with 92.7%; and `COc1ccc(/C=N/NC(=O)c2c(N)nn(C)c2Nc2ccccc2)cc1Oc1ccccc1`, with 101%.
Consider `Cc1[nH]c(C(=O)Nc2ccc(S(=O)(=O)N3CCCCC3)cc2OCCOCCOCCOCCOCCOCCOCCOCCOCCOc2cc(S(=O)(=O)N3CCCCC3)ccc2NC(=O)c2[nH]c(C)c3c2CCCCC3=O)c2c1C(=O)CCCC2`, for which the growth is 18%.
As for `COc1ccc(C(=NNS(=O)(=O)c2ccc(C)cc2)c2ccccc2)cc1OC`, the growth was 106%.
In the case of `CNC(=O)c1cc(Oc2ccc3c(c2)sc2nc(-c4ccc(N(C)C)cc4)cn23)ccn1`, the growth was -37.8% (active).
Then `CN1CCN(Cc2ccc(/C=N/Nc3ccnc4cc(Cl)ccc34)cc2)CC1`, with 93.6%; and `O=C1Nc2ccccc2/C1=N\c1nnc(-c2ccccc2)o1`, with 102%; and `COc1ccc2c(c1)C=CC1(O2)Oc2ccc(OC)cc2C=C1C` (stereo not given), with -35.3% (active).
For the compound `Cn1cc(-c2nn3cc(-c4ccncc4)nc3s2)c2cc(Br)ccc21`, the growth was 32.4%.
`C#Cc1nc(/C=C/CCCCCCC(=O)NO)cs1`: the growth was 55.3%.
As for `CC[C@]12CC(C(=O)OC)=C3Nc4ccccc4[C@@]34CCN(C14)[C@@H]1c3cc4c(cc3O[C@@H]1[C@H]2O)NC1=C(C(=O)OC)C[C@@]2(CC)C3N(CC[C@@]143)C[C@H]1O[C@H]12` (stereo not given in full), the growth is -10.9% (active).
Then `O=C(CCCCCCN1CC(=O)N2[C@@H](C3CC3)c3[nH]c4ccccc4c3C[C@H]2C1=O)NO`, with 40.3%.

The values above are taken from PubChem BioAssay (NCI).
